Data taken from PubChem BioAssay (NCATS).
Records with an inconclusive call do not appear. Active and inactive are the calls of the source. Calls come from the whole dose curve; as a rule, active = well fitted curve in the direction sought with a large enough effect; inconclusive = small, poorly fitted or top-dose-only effect, or another doubt; inactive = no such curve, though single readings can be large; an effect the other way counts as inactive or inconclusive.

Experiment: qHTS for differential inhibitors of proliferation of Plasmodium falciparum line Dd2 (AID 1882); note: nearly all actives have a fitted effect of over 65% in size;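 for activity change, negative = inhibition: compound exposure of 72 h on infected erythrocytes; plate controls were DMSO vehicle for no effect and 0.29 µM artemisinin for full effect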
Conditions: Potency: Plasmodium falciparum Dd2 proliferation inhibition; series mostly up to 28.7 µM; activity change, negative = inhibition: at the top concentration
Summary of the method: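 SYBR Green I DNA fluorescence read-out, ex 485/em 535 nm. Signals were normalized to 0.29 uM artemisinin and DMSO wells, then corrected using vehicle-only plates flanking each stack. Parasite growth ran 72 h in erythrocytes before lysis.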
Potency is the fitted concentration of half-maximal effect.

Row | Structure (SMILES) | activity change, negative = inhibition | Potency
1 | CCCCCCCCC(=O)NCc1ccc(O)c(OC)c1 | -0.258% (inactive) | –
2 | C[N+](C)(C)CCCCCCCCCC[N+](C)(C)C | – | 10 µM (active)
3 | CC(N)C(=O)OC(C)(C)Cc1ccc(Cl)cc1 (stereo unspecified) | – | 5.62 µM (active)
4 | COC(=O)C1=CCCN(C)C1 | -0.706% (inactive) | –
5 | COc1ccc(C(=O)N2CCCC2=O)cc1 | 2.67% (inactive) | –
6 | O=C(O)c1nn(Cc2ccc(Cl)cc2Cl)c2ccccc12 | 3.5% (inactive) | –
7 | NC(=O)CN1CCCC1=O | 6.35% (inactive) | –
8 | CC[C@H]1CN2CCc3cc(OC)c(OC)cc3[C@@H]2C[C@@H]1C[C@H]1NCCc2cc(OC)c(OC)cc21 | – | 0.112 µM (active)

Experiment: qHTS for differential inhibitors of proliferation of Plasmodium falciparum line W2 (AID 1883);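 note: parasites grown with compound for 72 h before lysis and staining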;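 for activity change, negative = inhibition: 0% = vehicle wells and -100% = control inhibitor wells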
Conditions: Potency: Plasmodium falciparum W2 proliferation inhibition; series mostly up to 28.7 µM; activity change, negative = inhibition: at the top concentration

Row | Structure (SMILES) | Potency | activity change, negative = inhibition
9 | C[N+](C)(C)CCCCCCCCCC[N+](C)(C)C | 0.562 µM (active) | –
10 | NC(N)=N/N=C/c1c(Cl)cccc1Cl | 3.98 µM (active) | –
11 | O=C1CC2(CCCC2)CC(=O)N1CCCCN1CCN(c2ncccn2)CC1 | 10 µM (active) | –
12 | CC(N)C(=O)OC(C)(C)Cc1ccc(Cl)cc1 (stereo unspecified) | 1.41 µM (active) | –
13 | c1ccc2nc(N3CCNCC3)ccc2c1 | 7.08 µM (active) | –
14 | COc1ccc(C(=O)N2CCCC2=O)cc1 | – | -5.62% (inactive)
15 | CNC(=O)Oc1ccc2c(c1)[C@]1(C)CCN(C)[C@@H]1N2C | 7.08 µM (active) | –
16 | Cc1cc(C(C)(C)C)cc(C)c1CC1=NCCN1 | 5.62 µM (active) | –
17 | O=C(O)c1nn(Cc2ccc(Cl)cc2Cl)c2ccccc12 | – | -7.88% (inactive)
18 | NC(=O)CN1CCCC1=O | – | -4.29% (inactive)
19 | NC(N)=NC(=O)c1nc(Cl)c(N)nc1N | 8.91 µM (active) | –
20 | COC(=O)C1=C(C)NC(C)=C(C(=O)OC)C1c1ccccc1[N+](=O)[O-] | 12.6 µM (active) | –
